Hits are enriched below; roughly 0.87% of the tested compounds scored in any of these assays.
TDP1 inh – inhibitors of human tyrosyl-DNA phosphodiesterase TDP1. recombinant TDP1, AlphaScreen DNA substrate cleavage. Potency, µM (top dose mostly 130 µM), for inactives: at the highest dose activity change, negative = inhibition, hits mostly inhibitors. Q9NUW8. 350,000 compounds, 0.28% hits; further: nearly all actives have a fitted effect of over 40% in size
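AlphaScreen read-out: signal falls as enzyme removes the 3' tyrosine-FITC from a 5'-biotinylated DNA oligo (15 nM, 5 min, RT). Enzyme was E. coli-made recombinant Tdp1 at 1 nM, exposed to compound for 15 min beforehand; beads 10 ug/ml, 10 min.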
RGS4 inhibitor – blocks human RGS4-accelerated GTP hydrolysis; P49798; Transcreener GDP fluorescence polarization, RGS4-accelerated GTP hydrolysis; Potency, µM (titrated, usually from 114 µM), for inactives: top-dose activity change, negative = inhibition, most hits filed as inhibitors; 390,000 compounds, 0.039% hits; further: nearly all actives have a fitted effect of over 75% in size
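MLSMR compounds (23 nl, pin-transferred) preincubated 10 min at room temperature with a 500nM (2x) first reagent, then RGS4 at 900nM (2x) plus Transcreener GDP mix added; fluorescence polarization (620/688 nm) read before and after 90 min at 30 °C.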
APEX1 inh – blocks human APE1 abasic DNA cleavage | P27695 | recombinant APE1, TAMRA/BHQ-2 abasic DNA cleavage fluorescence | Potency, µM (series often up to 65.8 µM), for inactives: top-dose activity change, negative = inhibition, usual class: inhibitors | 350,000 compounds, 0.35% hits | AID 2517;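 further: plate controls were vehicle for no effect and reference inhibitor for full effect; nearly all actives have a fitted effect of over 55% in size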
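Readout is kinetic fluorescence (ex 525, em 598 nm) from cleavage of 50 nM TAMRA/BHQ-2 THF abasic duplex by 0.75 nM APE1, compound added 15 min beforehand at RT.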
BLM helicase inh – Bloom syndrome helicase (human) inhibition; P54132; recombinant BLM DNA unwinding, fluorescence dequenching; Potency, µM (titrated, usually from 56.1 µM), without a hit: at the top dose activity change, negative = inhibition, most hits filed as inhibitors; 350,000 compounds, 0.2% hits; AID 2528;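 further: plate controls were vehicle for no effect and no enzyme for full effect; nearly all actives have a fitted effect of over 35% in size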
RECQ1 inh – blocks DNA unwinding by human RECQ1; P46063; RECQ1 DNA unwinding, red fluorescence kinetic read; Potency, µM (titrated, usually from 57.3 µM), for inactives: at the top dose activity, negative = inhibition, hits mostly inhibitors; 240,000 compounds, 0.54% hits; AID 2549;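 further: plate controls were vehicle for no effect and no enzyme for full effect; nearly all actives have a fitted effect of over 30% in size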
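RECQ1T1 50 nM; forked duplex (20 bp + 30-nt ss tails) 200 nM, ATP 2 mM final; pH 8.0, 2 mM MgCl2, 2.5 ug/ml poly(dI-dC); 15 min compound preincubation; discontinuous kinetic read over 2 h at RT.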
KAT2A inh – GCN5L2 (KAT2A) acetyltransferase inhibition. AID 504327. GCN5L2 HAT assay, ThioGlo1 CoA-SH fluorescence. 390,000 compounds, 0.21% hits. Potency, µM (highest dose often 58.9 µM), for the others: at the top dose activity change, negative = inhibition, most hits filed as inhibitors
Target sequence (Q92830 whole entry, looked up): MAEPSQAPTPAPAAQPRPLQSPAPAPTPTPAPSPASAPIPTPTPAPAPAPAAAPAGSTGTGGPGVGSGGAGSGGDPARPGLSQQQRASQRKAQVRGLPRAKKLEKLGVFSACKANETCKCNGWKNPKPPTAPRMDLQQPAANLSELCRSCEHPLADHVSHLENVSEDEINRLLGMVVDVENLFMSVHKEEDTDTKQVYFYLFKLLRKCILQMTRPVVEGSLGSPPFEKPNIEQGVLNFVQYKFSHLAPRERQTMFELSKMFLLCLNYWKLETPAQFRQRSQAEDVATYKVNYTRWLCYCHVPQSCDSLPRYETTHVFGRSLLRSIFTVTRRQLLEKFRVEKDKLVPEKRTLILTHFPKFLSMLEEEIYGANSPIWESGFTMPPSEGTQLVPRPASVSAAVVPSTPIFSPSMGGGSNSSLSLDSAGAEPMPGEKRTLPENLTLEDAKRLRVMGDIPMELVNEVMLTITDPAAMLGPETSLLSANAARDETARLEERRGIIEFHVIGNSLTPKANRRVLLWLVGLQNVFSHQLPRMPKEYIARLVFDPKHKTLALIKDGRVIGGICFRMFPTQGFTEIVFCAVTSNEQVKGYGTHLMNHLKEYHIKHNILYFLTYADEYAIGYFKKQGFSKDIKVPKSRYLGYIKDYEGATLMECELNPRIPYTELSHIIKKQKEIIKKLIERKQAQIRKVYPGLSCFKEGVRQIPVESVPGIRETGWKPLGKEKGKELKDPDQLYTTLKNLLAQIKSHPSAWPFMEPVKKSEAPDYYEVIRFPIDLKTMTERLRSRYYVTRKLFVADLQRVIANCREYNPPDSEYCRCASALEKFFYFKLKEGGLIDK
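Preincubate 20nM GCN5L2 with compound 15 min, RT → add 50uM ThioGlo1 + 75uM H3(1-25) + 70uM acetyl-CoA → read fluorescence 0 and 20 min. Primary qHTS; fluorescent artifacts likely.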
An asterisk follows results filed as active; i = inactive; ? = inconclusive; / = no result shown; ! = not confirmed by another sample; [ ] = remark or other dose. The call rests on the fitted dose curve; in most records, active means well fitted curve in the direction sought with a large enough effect; inconclusive means small, poorly fitted or top-dose-only effect, or another doubt; inactive means no such curve, though single readings can be large; an effect the other way counts as inactive or inconclusive. Unless noted, on the % scale 0 is the no-effect control and ±100 the full control effect; potency means the concentration at half of the fitted maximal effect.

SMILES	TDP1 inh	RGS4 inhibitor	APEX1 inh	BLM helicase inh	RECQ1 inh	KAT2A inh
Nc1ccccc1Sc1ccc(C(=O)c2ccccc2C(=O)O)cc1[N+](=O)[O-]	0%	?	-2%	-5%	-4%	20µM*
Cc1cc(C)c2c(=O)n(CC(=O)N3CCC(N4CCCCC4)CC3)sc2n1	9%	-129%	23%	-4%	1%	32µM*
CC(C)c1ccc(NC(=O)c2cc(S(=O)(=O)NCc3ccccc3Cl)ccc2F)cc1	8%	13%	/	-12%	/	-1%
Oc1cc2c(c(Cl)c1O)CCNC[C@H]2c1ccccc1	13%	/	10%	-7%	?	/
O=c1c(-c2ccccc2)nc2cnc(N3CCNCC3)nc2n1Cc1ccc(F)cc1	/	/	2%	-8%	-1%	18µM*
Cc1cc2c(s1)c(/C=N/O)c(C(=O)NCc1ccccc1F)n2C	0%	/	/	/	/	/
C/C(N)=C(/C#N)C(=O)CN1C(=O)NC(Cc2c[nH]c3ccccc23)C1=O (stereo not drawn)	/	11%	15µM*	-18%	/	3%
O=C(N/N=C/c1c(O)ccc2ccccc12)c1ccc(Br)o1	?	?	15µM*	-18%	/	-11%
CCOc1cccc2c1Oc1nc(-c3ccccc3)nc(SCC(=O)Nc3ccc(F)cc3)c1C2	6%	17%	/	-6%	/	1%
O=c1oc2c(CN3CCCC3)c(O)ccc2cc1-c1ccccc1	-3%	27%	/	-3%	/	18µM*
Fc1ccc(C2CC(c3ccco3)=NN2c2ccccc2)cc1 (stereo not drawn)	-7%	-10%	-3%	-3%	1%	-10%
COc1ccc(NCc2ccc([N+](=O)[O-])s2)cc1	12%	12%	32µM*	-6%	-5%	-2%
CCN(CC)c1ccc2cc(C(C)=O)c(=O)oc2c1	4%	-45%	2%	0%	i	-6%
O=C1CCCC2=C1C(c1ccccc1Cl)N=C(Nc1nc3ccccc3o1)N2 (stereo not drawn)	2%	/	/	/	/	/
COc1c(Cl)cc(C(=O)NN)cc1Cl	5%	13%	-1%	-5%	i	-10%
CC1=C(/C=C/C(C)=C/C=C/C(C)=C/C(=O)O)C(C)(C)CCC1	-8%	?	-9%	-5%	?	32µM*!
COC(=O)CC1Oc2cc3oc4c(c3cc2O1)C(=O)CC(C)(C)C4 (stereo not drawn)	3%	/	10%	2%	-6%	/
Cc1cc(O)c2c(c1O)C(=O)C(O)=C(O)C2=O	-12%	/	6.3µM*	-28%	10µM*	/
CCn1c(CSc2nnc(-c3cccnc3)n2-c2ccccc2C)nc2cc(C(=O)O)ccc21	-3%	/	?	-16%	32µM*	0%
CC(C)(C)c1ccc(Nc2nc(C#N)nc(NC3CCCC3)n2)cc1	-2%	/	/	/	/	/
CNc1nc(Cl)nc2c1ncn2CC(COC(=O)C(C)(C)C)COC(=O)C(C)(C)C	10%	/	-4%	-7%	11%	-18%
COC(=O)CSC1=C(C#N)C(=O)NC(c2ccccc2)S1 (stereo not drawn)	11%	-56%[56.9 µM]	-2%	0%	i	35µM*
CS(=O)(=O)Nc1ccc([N+](=O)[O-])cc1OC1CCCCC1	13%	8.4µM*!	1%	-4%	-13%	-14%
COc1cc(/C=N/NC(N)=O)ccc1OCC(=O)Nc1ccc(C)c(C)c1	-5%	-53%	5%	10µM*	-3%	-2%
Cc1ccc(NC(=O)c2sc3nc(-c4ccc(F)cc4)ccc3c2N)cc1F	4%	-7%	/	-1%	/	-5%
SMILES	TDP1 inh	RGS4 inhibitor	APEX1 inh	BLM helicase inh	RECQ1 inh	KAT2A inh
CCOC(=O)CN1C(=O)N[C@H](c2ccc(Br)cc2)C(C(C)=O)=C1C	-8%	-12%	32µM*	-6%	-5%	-3%
CCc1cc2c(=O)c(-c3nc4ccccc4n3C)coc2c(CN2CCC(C)CC2)c1O	/	4%	3%	2%	/	-22%
CCOc1nc2cccc(C(=O)OC(C)OC(=O)OC3CCCCC3)c2n1Cc1ccc(-c2ccccc2-c2nn[nH]n2)cc1 (stereo not drawn)	-5%	/	6%	-18%	?	20µM*
CCCC(=O)Oc1c(Sc2ccc(C)cc2)c(C)nn1-c1ccccc1	12%	-112%	/	0%	/	-7%
CC(=O)N1CCOc2ccc(S(=O)(=O)NCc3ccc(F)cc3)cc21	45µM*	2%[56.9 µM]	?	-9%	/	-14%
O=C1OC2(c3cc(I)c(O)c(I)c3Oc3c2cc(I)c(O)c3I)c2c(Cl)c(Cl)c(Cl)c(Cl)c21	29%	/	13µM*	13µM*	10µM*	3.2µM*
O=S(=O)(c1cccs1)N1CCN(c2nc(-c3cccs3)nc3ccccc23)CC1	-1%	19%	/	/	/	/
CCOC(=O)c1cc(S(=O)(=O)NCc2ccc(Cl)cc2)[nH]n1	-4%	-2%	/	-2%	/	-4%
COC(=O)c1scc(S(C)(=O)=O)c1-n1cccc1	/	?	-2%	1%	-2%	1%
NC(=O)CN1C(=O)NC(c2ccccc2)(c2ccccc2)C1=O	45µM*	1%	-12%	-3%	/	-3%
COC(=O)c1c(-c2cccs2)csc1NC(=O)c1ccc(OC)c(OC)c1	-12%	?	/	-4%	/	?
CC[C@H]1C(c2ccc(F)cc2)=NN(c2ccccc2)[C@@H]1CO	-16%[56.1 µM]	-17%	19%	-14%[75.6 µM]	-6%[81.1 µM]	40µM*!
Cc1ccc(CNC(=O)c2ccc(-n3cccc3)cc2)cc1	13µM*	-23%	?	?	?	?
CC(C)c1ccc(OCC(=O)NCc2n[nH]c(=O)c3ccccc23)cc1	40µM*	0%	13%	/	/	-5%
Oc1ccc(/C=N/NC(=S)Nc2cccnc2)c(O)c1O	/	-109%	0.79µM*	-20%	3.5µM*	-9%
CCN(CC)c1nc(C#N)nc(N2CCOCC2)n1	0%	3%	/	/	/	/
CN1CCN(S(=O)(=O)c2ccc3c(c2)C(C)(C)C(=O)N3C)CC1	/	-12%	57%	3%	/	-5%

Bioassay records as filed in PubChem.
